# Data taken from the supplement of paper PMC12067093, “Discovery and optimisation of a covalent ligand for TRIM25 and its application to targeted protein ubiquitination” (Chemical Science, 2025).
# The full data set covers some 21,000 targets. This sample favours those with the largest changes.
# Target: PYCR1_P32322_95_HIVVSCAAGVTISSIEK (UniProt P32322)
# Experiment: probe-labelled cysteine peptide fold change vs DMSO (competition) (log2 fold change); higher = less target engagement (more negative = stronger competition)
# Settings: THP-1, incubation time: 4 h
# 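Further: competitive chemoproteomic profiling in live THP-1 cells with an iodoacetamide desthiobiotin (IA-DTB) probe, comparing probe-labelled peptide intensities in compound-treated cells against DMSO-treated controls.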
compound,measurement,setting,value
CC1Cc2ccccc2N1C(=O)C1CCCN(C(=O)CCl)C1 (mixture of isomers) [TRIM25 ligand 11 (diastereomer mixture)],probe-labelled cysteine peptide fold change,10 µM,0.0152
same,probe-labelled cysteine peptide fold change,50 µM,0.0688
